Measured values published in PubChem BioAssay AID1851 (National Center for Advancing Translational Sciences (NCATS), 2009).
About 2,600 (16%) of roughly 16,000 compounds were called active. About 20% were inconclusive and are not listed. Only a selection was taken, and actives are over-represented in it overall. A number with no mark means an inactive call. Calls follow the shape of the dose curve; as a rule, active = well fitted curve in the direction sought with a large enough effect; inconclusive = small, poorly fitted or top-dose-only effect, or effect the other way; inactive = no such curve, though single readings can be large or run the other way.

biological target: Cytochrome P450 2D6 (Homo sapiens) (UniProt P10635); experiment: Cytochrome panel assay with activity outcomes; conditions: recombinant CYP, pro-luciferin dealkylation, luminescence, p450-cyp2d6; series mostly up to 57.1 µM
% is scaled to controls: 0 for no effect and ±100 for the full control effect.

Sequence of Cytochrome P450 2D6 (Homo sapiens) (P10635 whole entry, looked up): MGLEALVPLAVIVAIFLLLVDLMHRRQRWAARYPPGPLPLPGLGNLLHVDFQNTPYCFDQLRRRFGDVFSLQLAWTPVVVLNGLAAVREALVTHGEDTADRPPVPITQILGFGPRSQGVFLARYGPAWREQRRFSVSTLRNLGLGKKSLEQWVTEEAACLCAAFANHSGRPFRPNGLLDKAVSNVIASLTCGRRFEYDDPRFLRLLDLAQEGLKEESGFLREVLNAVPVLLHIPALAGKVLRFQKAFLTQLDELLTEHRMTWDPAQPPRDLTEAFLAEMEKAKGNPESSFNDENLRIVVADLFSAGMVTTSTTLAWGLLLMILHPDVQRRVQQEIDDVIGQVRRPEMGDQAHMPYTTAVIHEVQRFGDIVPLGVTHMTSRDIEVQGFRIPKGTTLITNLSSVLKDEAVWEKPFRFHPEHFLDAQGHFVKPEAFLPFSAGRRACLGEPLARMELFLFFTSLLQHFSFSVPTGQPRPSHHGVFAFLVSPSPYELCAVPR

| SMILES | AC50 | activity, negative = inhibition |
| --- | --- | --- |
| Cc1ccc2c(c1)C1CN(C)CCC1N2C(=O)Nc1cccc(Cl)c1 (stereo unspecified) | 1 µM (active) | – |
| COC1=CC(=O)O[C@@H](/C=C\c2ccccc2)C1 | – | 0.589% [at 25.6 µM] |
| NC(N)=NS(=O)(=O)c1ccc(N)cc1 | inactive | – |
| Cn1c(O)c(C(=N)COc2ccccc2)c(=O)n(C)c1=O | inactive | – |
| CC[C@@]1(O)C(=O)OCc2c1cc1n(c2=O)Cc2cc3ccccc3nc2-1 | inactive | – |
| NC[C@H](O)c1ccc(O)cc1 | inactive | – |
| c1ccc(CN2CCC3(CCc4ccccc43)CC2)cc1 | 0.00631 µM (active) | – |
| CCN1C[C@@]2(COC)CC[C@H](O)[C@@]34[C@@H]2C[C@@H]([C@@H]13)[C@]1(O)C[C@@H](OC)C2C[C@H]4[C@H]1[C@H]2OC(C)=O | inactive | – |
| CC(C)C(=O)Nc1ccc([N+](=O)[O-])c(C(F)(F)F)c1 | inactive | – |
| CCCN1CCC[C@@H]2Cc3[nH]ncc3C[C@H]21 | inactive | – |
| O=c1c(O)c(-c2ccc(O)c(O)c2)oc2cc(O)cc(O)c12 | inactive | – |
| CC(C)[C@]1(O)[C@@H](OC(=O)c2ccc[nH]2)[C@]2(O)[C@@]3(C)C[C@@]4(O)O[C@@]5([C@H](O)[C@@H](C)CC[C@]35O)[C@]2(O)[C@]41C | – | 9.77% [at 11.4 µM] |
| Cn1c(O)c(C(c2ccccn2)c2c(O)n(C)c(=S)n(C)c2=O)c(=O)n(C)c1=S | inactive | – |
| C[C@@]12CC(=O)[C@H]3[C@@H](CCC4=CC(=O)CC[C@]43C)[C@H]1CCC2=O | inactive | – |
| C[C@@]12CC[C@H](O)C[C@@H]1CC[C@H]1[C@@H]2C[C@@H](O)[C@]2(C)[C@@H](C3=CC(=O)OC3)CC[C@]12O | inactive | – |
| O=C(Oc1ccccc1)N1CCC2(CC1)CN(C(c1ccccc1)c1ccccc1)C2 | 7.94 µM (active) | – |
| C[N+]1(C)[C@@H]2CC[C@H]1CC(OC(=O)[C@@H](CO)c1ccccc1)C2 (stereo partly specified) | inactive | – |
| N#C/C(=C\c1ccc(O)c(O)c1)C(=O)NCCCNC(=O)/C(C#N)=C/c1ccc(O)c(O)c1 | inactive | – |
| CCCCn1c(O)c(C(CC)=Nc2ccc(OC)cc2OC)c(=O)[nH]c1=O | 12.6 µM (active) | – |
| CNC(C)Cc1ccccc1Sc1ccc(O)cc1 (stereo unspecified) | 3.16 µM (active) | – |
| O=c1cccc2n1CC1CNC[C@H]2C1 | inactive | – |
| COc1ccc2c(c1OC)C(=O)O[C@H]2[C@H]1c2cc3c(cc2CCN1C)OCO3 | inactive | – |
| C[C@H](N)Cc1c[nH]c2ccc(OCc3cccs3)cc12 | 0.794 µM (active) | – |
| CP(=O)(O)CCCN | inactive | – |
| CC[N+](CC)(CC)CCOc1cccc(OCC[N+](CC)(CC)CC)c1OCC[N+](CC)(CC)CC | inactive | – |
| C[C@@H](Cc1cccc(C(F)(F)F)c1)NCCCc1ccccc1 | 0.0126 µM (active) | – |
